Experimental findings from ChEMBL document CHEMBL1157539, “Thousands of chemical starting points for antimalarial lead identification” (Nature, 2010) are described below.

Molecules are shown by their SMILES.

As usually defined, the Inhibition is the drop in the measured response relative to a control, in per cent. Higher therefore signals strong suppression.

The test deals with Plasmodium falciparum. Put plainly: GSK_TCMDC: Inhibition of Plasmodium falciparum 3D7 in whole red blood cells, using parasite LDH activity as an index of growth. Test compounds present at 2uM. The format is functional.
With `CN(c1ccccc1)c1ccnc(NC(=N)Nc2ccc(Cl)cc2)n1`, the Inhibition turned out to be 87%.

In turn, `CSc1nccc(-c2ccc3ccnc(N)c3c2)n1` displayed an Inhibition of 100%. The figure for `COc1cccc(Nc2nc(C)cc(NCc3ccc(-n4ccnc4)cc3)n2)c1` is 100%; for `CCOc1ccc(C(=O)Nc2cc(Br)c3c(c2)CNCC3)cc1Br.Cl` it is 96%.

Turning to `Cc1cc(C)c(C(=O)Nc2ccc3nc(C)cc(N)c3c2)c(C)c1.Cl`, the Inhibition is 84%. The figure for `CCOc1ccc2c(=NN=Cc3cc(OC)c(OC)cc3OC)cc(C)[nH]c2c1` is 100%; for `CCc1cn2c3c(cc(C(=O)N[C@@H](Cc4ccccc4)[C@H](O)CNC4CCCCC4)cc13)N(CC)S(=O)(=O)CC2.O=CO` it is 98%.

In turn, `CCOc1cc(C(=O)NCc2cc(Cl)cc(Cl)c2)ccc1-c1nc2cc(Cl)ccc2[nH]1` showed an Inhibition of 100%.

With `Cl.Clc1ccc(OC2CCC(Cn3ccnc3)(c3ccc(Cl)cc3Cl)CC2)c(Cl)c1` (centres undefined), the Inhibition was 98%. The same measure for `COCc1cc(C)nc2sc(C(=O)Nc3cc(C(C)(C)C)ccc3O)c(N)c12`: 85%; for `Nc1ccc(-c2nc3cc(C4=N[C@H]5CCCC[C@H]5N4)ccc3o2)cc1[N+](=O)[O-]`: 95%; for `CN1CCCc2cc(NC(=O)c3cc(-c4ccc(Cl)cc4)cs3)ccc2C1.O=C(O)C(F)(F)F`: 100%. With `Nc1ccn([C@@H]2O[C@H](COC(c3ccccc3)(c3ccccc3)c3ccccc3)[C@@H](O)[C@@H]2O)c(=O)n1`, the Inhibition is given as 93%. The same measure for `CCOc1ccc(C2CCN(CCCCNC(=O)c3ccc(NC(=O)c4ccc(Cl)cc4)cc3)CC2)c(CC)c1`: 100%.
